# Screening results from PubChem.
# Hits are enriched below; roughly 0.71% of the tested compounds scored in any of these assays.
# IDE inh: inhibitors of human insulin-degrading enzyme in cells; inhibition, % at 5.59 µM; AID 434962; 320,000 tested, 0.41% active; HEK cells, FAbetaB cleavage, fluorescence polarization; P14735;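 active = percent inhibition above the average of all tested compounds plus 3 SD, set per screening campaign, cut at about 16% in these data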;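 also: IDE supplied by intact live HEK cells; FP after avidin binding of uncleaved biotin substrate so inhibition keeps polarization high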
# Target sequence (P14735 whole entry, looked up): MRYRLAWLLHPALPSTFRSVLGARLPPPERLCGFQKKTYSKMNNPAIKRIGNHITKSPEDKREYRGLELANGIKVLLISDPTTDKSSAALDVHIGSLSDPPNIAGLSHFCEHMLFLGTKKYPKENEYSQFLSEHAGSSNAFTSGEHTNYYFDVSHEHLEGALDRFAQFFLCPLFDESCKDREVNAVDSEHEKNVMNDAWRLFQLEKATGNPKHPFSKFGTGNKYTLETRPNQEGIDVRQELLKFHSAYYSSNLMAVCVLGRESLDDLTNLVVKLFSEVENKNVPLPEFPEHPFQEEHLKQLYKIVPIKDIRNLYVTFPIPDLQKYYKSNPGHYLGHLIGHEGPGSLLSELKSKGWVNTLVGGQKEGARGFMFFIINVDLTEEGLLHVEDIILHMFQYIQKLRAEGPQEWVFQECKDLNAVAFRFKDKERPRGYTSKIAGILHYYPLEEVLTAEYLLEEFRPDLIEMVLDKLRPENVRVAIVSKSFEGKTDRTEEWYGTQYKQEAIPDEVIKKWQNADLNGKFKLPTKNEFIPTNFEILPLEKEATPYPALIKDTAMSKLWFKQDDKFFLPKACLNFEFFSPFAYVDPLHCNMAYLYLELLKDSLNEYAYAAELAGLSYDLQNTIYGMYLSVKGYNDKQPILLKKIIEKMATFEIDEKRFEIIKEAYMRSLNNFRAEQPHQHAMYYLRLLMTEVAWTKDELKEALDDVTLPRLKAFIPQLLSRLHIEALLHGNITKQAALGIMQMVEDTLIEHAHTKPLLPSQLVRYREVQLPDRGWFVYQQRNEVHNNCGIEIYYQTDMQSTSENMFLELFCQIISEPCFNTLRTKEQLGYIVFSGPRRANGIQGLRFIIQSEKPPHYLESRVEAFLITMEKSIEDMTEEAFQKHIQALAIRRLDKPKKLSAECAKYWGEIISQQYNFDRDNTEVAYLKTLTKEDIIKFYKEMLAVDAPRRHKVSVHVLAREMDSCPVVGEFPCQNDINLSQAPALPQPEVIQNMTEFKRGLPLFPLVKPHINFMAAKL
# IDE act: activators of human insulin-degrading enzyme in cells | AID 493087 | 340,000 tested, 0.073% active | HEK cells, FAbeta-B cleavage, fluorescence polarization; 0% vehicle, 100% cell-free pure enzyme wells | P14735 | activation, % at 5.96 µM;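 active = activation above the mean of all tested compounds plus 3 SD, set per screening campaign, cut at about 17% in these data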
# RTF Ca sens inh: cardiac RTF calcium desensitization; AID 493244; P19429+P45379; IANBD-labeled cardiac RTF, Ca2+ fluorescence; 340,000 tested, 0.12% active; inhibition, % at 7.15 µM;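 active = inhibition above the mean inhibition of all tested compounds plus 3 SD, cut at about 17% in these data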;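 also: assay run at fixed EC70 calcium of 1.6 mM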
# cardiac RTF act: increases calcium sensitivity of human cardiac regulated thin filaments; P19429+P45379; IANBD-labeled TnC RTF fluorescence at EC20 calcium; 0% EC20 calcium, 100% full calcium; activation, % at 7.2 µM; 340,000 tested, 0.24% active;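 active = activation above the mean over all tested compounds plus 3 SD, cut at about 30% in these data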;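 also: rise in fluorescence read as greater calcium sensitivity of cardiac thin filaments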
# IDE inh confirm: cellular human IDE inhibition, confirmation; shares compounds with IDE inh; HEK cells, FAbetaB cleavage, fluorescence polarization; inhibition, % at 5.59 µM; 1,200 tested, 51% active; AID 435028;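 active = mean inhibition across triplicate wells above the cutoff set by the earlier primary insulin-degrading enzyme screen, cut at about 16% in these data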
# HEK cytotox: HEK cell cytotoxicity, counter-screen for IDE inhibitors; inhibition, % at 5.59 µM; shares compounds with IDE inh; HEK293 cytotoxicity, ATP luminescence; 1,200 tested, 28% active; in the data active = inhibition above about 22%
# A number is an active result; n = inactive; x = no result shown.
SMILES,IDE inh,IDE act,RTF Ca sens inh,cardiac RTF act,IDE inh confirm,HEK cytotox
CCOc1cc(/C=C2\SC(=S)N(NS(=O)(=O)c3ccc(C)cc3)C2=O)ccc1O,35,n,n,n,84,n
CCn1c(=N)n(CC(O)c2ccco2)c2ccccc21 (configuration not stated),n,n,n,n,x,x
CC(c1ccccc1)n1cnc2ccccc2c1=O (configuration not stated),n,n,n,n,x,x
CCOc1cc(/C=C2/SC(=S)N(CC(=O)O)C2=O)ccc1OC(=O)c1cccs1,n,n,n,n,x,x
CC(=Nc1ccccc1)c1sc2ccccc2c1O,20,n,n,n,51,n
CCOC(=O)c1cc2c(c(-c3ccccc3)n1)[C@H](CCO)N(S(=O)(=O)C(C)(C)C)C2,x,n,n,n,x,x
CCCOc1ncnc2c1[nH]c1ccc(OC)cc12,n,n,n,n,x,x
Cc1cccc(C(=O)NCC(c2ccc(F)cc2)N2CCOCC2)c1 (configuration not stated),16,n,n,n,n,n
COc1cc(/C=C2\SC(=S)N(NC(=O)c3ccncc3)C2=O)ccc1O,81,n,n,n,165,n
CCc1c(C#N)c(SCCC(=O)Nc2ccc(OC)cc2)nc2c1C(=O)CC(C)(C)C2,n,n,n,n,x,x
CCOC(=O)c1c(C)[nH]c(C(=O)COC(=O)[C@H](C)NC(=O)c2ccccc2Cl)c1C,n,n,n,n,x,x
CC1=NN(c2ccc(C)cc2)C(=O)/C1=C\C=C\c1ccccc1,n,n,n,n,x,x
Cc1ccc2ncnc(Nc3cccc([N+](=O)[O-])c3)c2c1,n,n,n,n,x,x
CC1C/C(=C/c2cccn2C)C(=O)/C(=C/c2cccn2C)C1 (configuration not stated),39,n,n,375,94,23
Brc1cc2[nH]cnc2c2ccccc12,22,n,n,n,n,n
N#C/C(=C\c1ccccc1C(=O)O)c1nc2ccccc2[nH]1,n,n,n,n,x,x
Cc1ccc(C(=O)N2CCC(C)CC2)cc1S(=O)(=O)N1CCCCC1,n,n,n,n,x,x
CS(=O)(=O)Nc1nc2n(n1)C(c1ccccc1)C=C(c1ccc(Br)cc1)N2 (configuration not stated),63,n,n,82,79,n
Oc1c(Cl)cc(Cl)cc1/C=C/c1ccc2cccc(O)c2n1,33,n,n,n,54,n
CCCCn1nnc(NC(=O)c2ccc(-c3ccccc3)cc2)n1,18.1,n,n,n,n,54.9
COc1ccc2cc(C(C)c3nc4ccccc4c(=O)n3N)ccc2c1 (configuration not stated),n,n,n,n,x,x
CCCCC(=O)NC(c1ccc(Cl)cc1)c1ccc2cccnc2c1O (configuration not stated),19,n,n,n,n,99
Oc1ccc(Cl)cc1/C=C/c1ccc2cccc(O)c2n1,x,n,n,n,x,x
COCCNc1ncnc2c1[nH]c1ccccc12,18,n,n,n,n,n
Fc1ccc2[nH]c3c(NCc4ccccc4)ncnc3c2c1,88,n,n,n,67,59
SMILES,IDE inh,IDE act,RTF Ca sens inh,cardiac RTF act,IDE inh confirm,HEK cytotox
Cc1cc(F)ccc1NCC(=O)Nc1ccccc1Br,n,n,n,n,x,x
CCOC(=O)Cc1csc(NC(=O)c2c(O)c3c(n(CC(C)C)c2=O)CCCC3)n1,n,n,n,n,x,x
COC(=O)C1=C(C)N(c2ccc(F)cc2)/C(=C/c2ccc(O)cc2)C1=O,20,n,n,n,76,n
COc1ccc2[nH]c3c(NCc4ccco4)ncnc3c2c1,38,x,x,x,18,n
CN1CCN(c2ccc(Nc3ccnc4cc(Cl)ccc34)cc2)CC1,n,n,n,n,x,x
CC1CCCCC12NC(=O)N(CC(=O)N1CCN(S(=O)(=O)Cc3ccccc3)CC1)C2=O (configuration not stated),n,n,n,n,x,x
N#CC1=C(SCC(=O)c2cc3ccccc3oc2=O)NC(=O)C(C#N)C12CCCC2 (configuration not stated),21,n,n,n,n,n
Nc1ccccc1Sc1nc2ccccc2[nH]1,16,n,n,n,n,n
N=C1/C(=C\c2coc3ccccc3c2=O)C(=O)N=C2SC(c3ccncc3)=NN12,42,n,n,92,20,n
COc1ccccc1/C=C1\SC(=S)N(C(C(=O)O)c2ccccc2)C1=O (configuration not stated),n,n,n,n,x,x
COc1ccc(C(=O)/C=C/c2cc(OC)c(O)c(OC)c2)c(F)c1,52,n,n,n,87,43
O=C(NN=Cc1c(O)ccc2ccccc12)c1ccc2c(c1)OCO2,30.0,n,n,n,54.2,111.7
Nc1nc(-c2ccccc2)c(-c2ccccc2)n1N,n,n,n,n,x,x
Cc1cc(C)c2oc(C(=O)Nc3ccc(S(=O)(=O)Nc4nccs4)cc3)cc(=O)c2c1,22,n,n,n,n,n
CCOc1cc(/C=C2\SC(=S)N(NC(=O)c3cccnc3)C2=O)ccc1O,41,x,x,x,148,n
Cc1ccc(O)c(C(=O)c2cc(C#N)c(=O)n(-c3nccs3)c2)c1,51,n,n,69,65,n
Cn1c(N)c(-c2ccccc2)c2ccc([N+](=O)[O-])cc2c1=O,25,n,n,n,25,27
CN(C)c1ccc(/C=C/C(=O)c2cccnc2)cc1,30,n,n,n,43,n
CC(=O)Nc1ccc(C(=O)CN2C(=O)NC3(CCOc4ccccc43)C2=O)c(F)c1 (configuration not stated),n,n,n,n,x,x
COC1=CC(=Cc2c(N)n3nc(CC(=O)N4CCCCC4)sc3nc2=O)C=C(OC)C1=O,41,n,n,n,26,n
C/C(Cc1ccccc1)=N\NC(=O)CNC(=O)/C=C\c1ccccc1,17,x,x,x,n,n
Cc1c(-c2cccc(Cl)c2)nc2ccccc2c1C(=O)OCC(=O)Nc1ccc2c(c1)OCO2,17,n,n,n,n,23
COCCNC(=O)CSc1nc2ccc(N3CCOCC3)cc2c(=O)n1Cc1ccc(OC)cc1,n,n,n,n,x,x
CC(=Nc1ccc(Br)cc1)c1sc2ccccc2c1O,20,n,n,n,54,n
CCCCn1c(N)c(N(CCOC)C(=O)c2ccc3c(c2)C(=O)N(c2ccccc2Cl)C3=O)c(=O)[nH]c1=O,n,n,n,n,x,x
SMILES,IDE inh,IDE act,RTF Ca sens inh,cardiac RTF act,IDE inh confirm,HEK cytotox
Clc1ccc2nc3c4ccccc4cnn3c2c1,n,n,n,n,x,x
CCOc1ccc(Nc2ccnc3cc(Cl)ccc23)cc1,17.4,n,n,n,n,35.6
CCOC(=O)CCSc1nc(-c2ccc3c(c2)OCO3)cc(C(F)(F)F)c1C#N,n,n,n,n,x,x
O=C(NCc1ccc(F)cc1)C1CCCN1C(=O)Nc1ccc(Cl)cc1 (configuration not stated),n,n,n,n,x,x
CN1C(=O)N(CC(=O)Nc2nccs2)C(=O)C12CCCCC2,n,n,n,n,x,x
Cc1ccc2c(c1)CCCN2S(=O)(=O)c1cccc(C(=O)Nc2ccccc2C(=O)O)c1,40.8,n,n,n,23.5,25.6
